# Measured values as given in PubChem BioAssay AID1851 (National Center for Advancing Translational Sciences (NCATS), 2009).
# Among all 16,000 compounds or so, about 2,600 (16%) were called active. Inconclusive results (about 20%) are left out. These entries were drawn from the full list. A number with no mark means an inactive call. Calls follow the shape of the dose curve; as a rule, active = well fitted curve in the direction sought with a large enough effect; inconclusive = small, poorly fitted or top-dose-only effect, or effect the other way; inactive = no such curve, though single readings can be large or run the other way.
# Biological target: Cytochrome P450 2D6 (Homo sapiens) (UniProt P10635)
# Experiment: Cytochrome panel assay with activity outcomes
# Conditions: recombinant CYP, pro-luciferin dealkylation, luminescence, p450-cyp2d6; series mostly up to 57.1 µM
# % is scaled to controls: 0 for no effect and ±100 for the full control effect.
# Chain of Cytochrome P450 2D6 (Homo sapiens) (P10635 whole entry, looked up): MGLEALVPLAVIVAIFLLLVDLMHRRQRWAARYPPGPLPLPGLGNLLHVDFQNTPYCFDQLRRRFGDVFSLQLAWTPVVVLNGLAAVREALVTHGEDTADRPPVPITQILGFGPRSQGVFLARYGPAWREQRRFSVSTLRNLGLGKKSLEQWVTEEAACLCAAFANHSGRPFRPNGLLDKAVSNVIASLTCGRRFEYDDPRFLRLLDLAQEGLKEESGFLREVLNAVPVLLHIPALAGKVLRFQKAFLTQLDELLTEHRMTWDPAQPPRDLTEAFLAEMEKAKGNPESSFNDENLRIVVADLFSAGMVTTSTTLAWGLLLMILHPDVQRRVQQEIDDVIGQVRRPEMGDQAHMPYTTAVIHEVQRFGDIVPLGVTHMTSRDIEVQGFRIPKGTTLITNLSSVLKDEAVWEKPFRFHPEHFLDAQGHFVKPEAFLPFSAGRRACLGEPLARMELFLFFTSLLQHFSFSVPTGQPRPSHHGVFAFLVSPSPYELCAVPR
SMILES,AC50,"activity, negative = inhibition"
Cc1ccc(OCCNC(=O)c2cc(-n3cnnc3)ccc2Cl)cc1C,inactive,–
CS(=O)(=O)Nc1cccc(-c2nc(N3CCOCC3)c3ccccc3n2)c1,inactive,–
CCS(=O)(=O)N1CCC(C(=O)NCc2ccccc2OC)CC1,inactive,–
CCOc1ccc(/C(O)=C2\C(=O)C(=O)N(CCOCCO)C2c2ccccc2OC)cc1 (configuration not stated),inactive,–
Cc1ccc(S(=O)(=O)c2nc(S(=O)(=O)c3ccc(C)cc3)c(NCc3ccco3)s2)cc1,inactive,–
Cc1nn(C)cc1CNC(=O)CCC(=O)O,inactive,–
CCOc1ccc(CCNC(=O)C2CCN(S(=O)(=O)CC)CC2)cc1OCC,inactive,–
Cc1onc(-c2ccccc2)c1C(=O)NC(CC(=O)O)c1ccc(OC(C)C)cc1 (configuration not stated),inactive,–
CCC[C@H]1C[C@H](C(=O)N[C@H]([C@@H]2O[C@H](SC)[C@@H](O)[C@H](O)[C@@H]2O)[C@H](C)O)N(C)C1,inactive,–
COc1cccc(C2=NOC(C(=O)NCCN3CCOCC3)C2)c1 (configuration not stated),inactive,–
CCCS(=O)(=O)N1CCCC(C(=O)NCCCN2CCN(c3ccccc3F)CC2)C1 (configuration not stated),10 µM (active),–
Cc1ccccc1Cn1cc(NC(=O)CSc2nc3c(c(C(F)(F)F)n2)CCc2ccccc2-3)cn1,inactive,–
CCC(C)NC(=O)C1CCCN(C(=O)NC2CCCCC2)C1 (configuration not stated),inactive,–
Cc1nn2c3c(cnc2c1-c1ccccc1)C(=O)CC(c1ccccc1)C3 (configuration not stated),inactive,–
CC(C)(C)NC[C@H](O)COc1cccc2c1CCCC2=O,inactive,–
Cc1nc(NS(=O)(=O)c2ccccc2C)c2c3c(sc2n1)CCC3,inactive,–
C/C(CCc1ccc2c(c1)OCO2)=N\N=C1\NC(=O)CC(C(=O)Nc2ccccc2)S1 (configuration not stated),8.91 µM (active),–
CCOc1ccc(OCc2ccc(C(=O)N3CCc4ccccc4C3)o2)cc1,inactive,–
CC(C)CC(C(=O)OCC(=O)Nc1ncc(Cl)cc1Cl)N1C(=O)c2ccccc2C1=O (configuration not stated),25.1 µM (active),–
Cc1ccc(S(=O)(=O)N2CCC(C(=O)O)(c3ccccc3)CC2)cc1,–,7.29% [at 11.4 µM]
O=C(CCS(=O)(=O)c1cccc2nsnc12)NC1CCCCC1,inactive,–
CC1CCN(c2cc(N3CCC(C)CC3)c([N+](=O)[O-])cc2/C=C(\C#N)c2nn(-c3ccccc3)c(N)c2C#N)CC1,inactive,–
Fc1ccc(C2CC(c3ccco3)=NN2c2ccccc2)cc1 (configuration not stated),8.91 µM (active),–
O=C(CSCc1ccccc1Cl)NN1C(=O)c2ccccc2C1=O,inactive,–
O=C(CCc1nc(-c2ccccc2)c(-c2ccccc2)o1)OCc1ccc(Cl)cc1,inactive,–
COc1ccccc1N1CCN(CCn2c(=O)[nH]c3c([nH]c4ccccc43)c2=O)CC1,inactive,–

SMILES,AC50,"activity, negative = inhibition"
CN1CCN(C(=O)c2ccc3c(=O)n4c(nc3c2)CCCCC4)CC1,inactive,–
O=C(c1ccc2ncsc2c1)N1CCN(c2ccc(O)cc2)CC1,inactive,–
N=C(C[C@@H](O)COc1ccccc1-c1ccccc1)N1CCCCC1,31.6 µM (active),–
Cc1cc(Nc2ccc(Cl)cc2)nc(N)n1,inactive,–
COc1ccccc1N1CCN(CCN2C(=O)CC3(CCCC3)CC2=O)CC1,inactive,–
Cc1ccc(C2(C)NC(=O)N(CC(=O)Nc3cc(C)on3)C2=O)cc1 (configuration not stated),inactive,–
CC(C)(C=O)Cc1cc(C(C)(C)C)c(O)c(C(C)(C)C)c1,25.1 µM (active),–
Cc1ccccc1NC(=O)c1cnc(Nc2nc3ccccc3s2)nc1C,inactive,–
COc1cccc([C@H](O)Cn2cc(-c3cccc(CON=C(C)C)c3)nn2)c1,–,-1.23% [at 11.4 µM]
CC(=O)Nc1nnc(S(N)(=O)=O)s1,inactive,–
Cc1ccc(C(=O)Nc2ccc(N3CCOCC3)nc2)cc1,inactive,–
CC1=C(C(=O)Nc2cccnc2)C(c2cccnc2)n2nc(-c3cccs3)nc2N1 (configuration not stated),inactive,–
COc1ccccc1C(=O)N1CCN(c2ccccn2)CC1,inactive,–
Cc1ccc(Cn2ccc(NC(=O)c3cc4nc(-c5ccco5)cc(C(F)(F)F)n4n3)n2)cc1,inactive,–
Oc1ccc(Cc2nccc3cc(O)c(O)cc23)cc1O,1.26 µM (active),–
O=C(NCCCn1ccnc1)Nc1ccc(Cl)cc1,1.58 µM (active),–
COC(=O)[C@@]1(Cc2ccc(F)cc2)[C@@H]2C(=CC(=O)[C@H]2CC(=O)C(=O)N(C)C)CN1C(=O)c1ccccc1,inactive,–
Cn1c(SCC(=O)Nc2ccccc2)nc(O)cc1=O,inactive,–
O=S(=O)(Nc1ccc(Cc2ccncc2)cc1)c1cccs1,0.355 µM (active),–
Cc1ccccc1NC(=O)c1cccc2nc3ccccc3nc12,inactive,–
COc1ccccc1N1CCN(CCCCNC(=O)c2ccc(-c3ccc(C(C)=O)cc3)cc2)CC1,inactive,–
COc1ccc(C(=O)N2CCC3(CCN(Cc4ccc(C#N)cc4)CC3)CC2)cc1,inactive,–
COc1cc(OC)c(C2C(C(=O)O)c3ccccc3C(=O)N2C)cc1OC (configuration not stated),inactive,–
CC(=O)Nc1ccc(S(=O)(=O)c2ccc(N)cc2)cc1,inactive,–
O=C(O)c1cccnc1,inactive,–
CCN1C(=O)[C@H]2[C@H]3[C@H](O)[C@H](O)C/C(=N/OCC(C)C)[C@H]3CC[C@@H]2C1=O,–,-6.52% [at 11.4 µM]

SMILES,AC50,"activity, negative = inhibition"
CCOC(=O)[C@H](CCc1ccccc1)N[C@@H](C)C(=O)N1CCC[C@H]1C(=O)O,inactive,–
OC(CCN1CCCCC1)(c1ccccc1)c1ccccc1,5.01 µM (active),–
CC(C)=CCC/C(C)=C/CO/N=C1/C[C@@H](O)[C@@H](O)[C@@H]2[C@@H]3C(=O)N(C4CCCCC4)C(=O)[C@H]3CC[C@H]12,–,-9.81% [at 11.4 µM]
Cn1c([N+](=O)[O-])cnc1CN1CCN(CCO)CC1,–,10.5% [at 11.4 µM]
N#Cc1cccc(NC(=O)N2CCCC3(CCN(C(=O)c4ccco4)CC3)C2)c1,inactive,–
O=C(/C=C\c1ccc(O)c(O)c1)O[C@@H]1C[C@](O)(C(=O)O)C[C@@H](O)[C@@H]1O,inactive,–
COc1ccc(NC(=O)C(c2ccc(OC)cc2)N(C)C(=O)CNC(C)=O)cc1 (configuration not stated),inactive,–
COc1cc(/C=C2/C(=N)N3C=CSC3=NC2=O)ccc1OCCCOc1ccccc1C,inactive,–
CC(C)[C@H](NC(=O)OC(C)(C)C)[C@@H](O)CC(=O)OC(C)(C)C,3.16 µM (active),–
NC1(C(=O)O)C[C@@H](C(=O)O)[C@H](C(=O)O)C1,inactive,–
O=C1CSc2ccc(C(=O)NCCC3=CCCCC3)cc2N1,inactive,–
Cc1ccc(S(=O)(=O)N(CC(=O)N/N=C/c2ccc(F)cc2)c2cccc3cccnc23)cc1,inactive,–
O=C(c1ccco1)N1CCC2(CCCN(c3ccccc3)C2)CC1,inactive,–
CC1(C)CC(=O)c2c(Cc3ccccc3)n[nH]c2C1,inactive,–
CCC(C)NC(=O)C1CCN(C(=O)c2ccccc2)CC1 (configuration not stated),inactive,–
N[C@@H](C(=O)O)c1cc(O)ccc1Cl,inactive,–
c1ccn(-c2ccc(N3CCOCC3)cc2)c1,inactive,–
COc1ccc(Oc2ncc3nc(-c4ccc(Cl)cc4)c(=O)n(C)c3n2)cc1,inactive,–
COc1ccc(C2=NOC(C(=O)Nc3ccc(C(C)=O)cc3)C2)cc1OC (configuration not stated),inactive,–
CC1=CC(=O)c2ccccc2C1=O,7.94 µM (active),–
COC(=O)Nc1nc2ccc(C(=O)c3ccccc3)cc2[nH]1,inactive,–
CN(C)C(=O)c1ccc(-c2nc(NC3CCNCC3)c3ccccc3n2)cc1,inactive,–
N[C@H](C(=O)O)[C@@H](O)c1cnc[nH]1,–,10.8% [at 11.4 µM]
COc1ccc2oc(-c3ccc(C)c(NC(=O)CSc4ccc(Cl)cc4)c3)nc2c1,2.51 µM (active),–
O=C(CCCNS(=O)(=O)c1cccc2nsnc12)NCCc1ccccc1,14.1 µM (active),–
Cn1c2ccccc2c2cc(C(=O)N3CCOCC3)sc21,inactive,–

SMILES,AC50,"activity, negative = inhibition"
Cc1noc2ncnc(Oc3ccc4ccccc4c3)c12,inactive,–
CC(=O)c1ccc(-n2nnnc2SCC(=O)Nc2cccc(NC(=O)c3ccco3)c2)cc1,inactive,–
Cc1cc2nnc(SCC(=O)N3CCN(c4ccccc4)CC3)n2c(N)n1,inactive,–
CCOc1ccc(C(=O)Nc2ccc(Cl)cn2)cc1Cl,7.94 µM (active),–
Oc1cc(O)c2c(c1)O[C@H](c1ccc(O)c(O)c1)[C@H](O)C2,inactive,–
CCCC1c2c(ccc3ccccc23)Oc2ccc3ccccc3c21,–,4.73% [at 11.4 µM]
COc1ccc(CNc2ncncc2-c2ccc(C(=O)N(C)C)cc2)c(OC)c1,20 µM (active),–
CO[C@H]1COC(=O)[C@@H](Cc2ccccc2)NC(=O)[C@@H](C)COC(=O)C/C=C\[C@@H]1C,–,2.58% [at 11.4 µM]
CCCc1nnc(NC(=O)CN2C(=O)C3C4C=CC(C4)C3C2=O)s1 (configuration not stated),inactive,–
O=C1/C(=N\O)Cc2ccccc21,inactive,–
Cc1ccc(-c2nc3ccccc3o2)cc1NC(=O)Cc1cccs1,inactive,–
Clc1cccc(Oc2cnc3ccccc3n2)c1,inactive,–
CCCCCCCCC[n+]1cccc2c3ccccc3ccc21,0.0708 µM (active),–
Cc1cc(S(=O)(=O)NCCCN2CCOCC2)ccc1F,12.6 µM (active),–
CC(=O)Nc1ccc(S(=O)(=O)N=S(C)C)cc1,inactive,–
CCn1c(SCC(=O)c2ccccc2)nnc1-c1cccs1,14.1 µM (active),–
CS(=O)(=O)c1ccc(/C=N\NC(N)=S)cc1,–,9.53% [at 11.4 µM]
N#C/C(=C(/O)CN1CCCCC1)c1nc(-c2ccc(Cl)cc2)cs1,inactive,–
CCOc1ccccc1NC(=O)CCC(=O)O,inactive,–
CS(=O)(=O)N1N=C(c2ccc(Br)cc2)CC1c1ccc2c(c1)OCO2 (configuration not stated),0.631 µM (active),–
CC1(C)Cc2c(ccc3ccccc23)C(=O)N1,inactive,–
Cn1c(=O)c(-c2ccc(F)c(F)c2)nc2cncnc21,inactive,–
CC1=C(C)/C(=N\OC(=O)/C=C/c2ccccc2)C=CC1=O,inactive,–
CN(C(=S)Nc1ccccc1F)C1(c2ccccc2Cl)CCCCC1=O (configuration not stated),inactive,–
